{"source": "PubChem BioAssay AID463173", "about": "(ICCB-Longwood Screening Facility, Harvard Medical School, 2010)", "note": "About 4,300 (8.3%) of roughly 52,000 compounds were called active. For the sample, actives were picked, then their nearest neighbours and some compounds at random. Values without a mark were called inactive. Cut-off read from the data, not from the text of the source: active = survival mostly below about 52% (no sharp cut-off); inactive = mostly above about 56%.", "data": [{"test_system": "DeltatarO mutant", "assay": "S. aureus survival, RN4220 and DeltatarO strains – OD600, teichoic acid synthesis inhibitors, primary screen (AID 463173)", "details": "S. aureus RN4220 wild type/DeltatarO growth, OD600, 18 h, active compounds read low, screened at 18.75 µg/mL (by protocol)", "values": [{"smiles": "O=C(CSc1nc2ccccc2nc1Cc1ccc(Cl)cc1)NCCc1ccccc1", "survival": "69%"}, {"smiles": "NC(=O)c1c(NC(=O)c2cc(-c3ccc(F)cc3)on2)sc2c1CCCC2", "survival": "62%"}, {"smiles": "CC(C)c1ccc(NC(=O)CCS(=O)(=O)c2ccc(Br)s2)cc1", "survival": "114%"}, {"smiles": "Cc1ccc(Cc2nc3ccccc3nc2SCC(=O)NCc2ccccc2Cl)cc1", "survival": "120%"}, {"smiles": "Cc1ccc(Cl)cc1NS(=O)(=O)c1ccc2oc(=O)c3ncn(C)c3c2c1", "survival": "124%"}, {"smiles": "Cc1cn2c(=O)cc(COC(=O)c3ccc(NC(=O)c4ccc(C(C)(C)C)cc4)cc3)nc2s1", "survival": "20% (active)"}, {"smiles": "CCOC(=O)Cn1c2[n+](c3ccccc31)CC(O)CS2", "note": "(stereo not drawn)", "survival": "72%"}, {"smiles": "COc1ccccc1CNC(=O)CCc1c(C)c2ccc(OC)c(C)c2oc1=O", "survival": "74%"}, {"smiles": "Cc1ccc(Sc2c(C)nn(-c3ccccc3)c2OC(=O)CC(C)C)cc1", "survival": "21% (active)"}, {"smiles": "CC(=O)Nc1ccc(NC2OC(=O)c3ccccc32)cc1", "note": "(stereo not drawn)", "survival": "50%"}, {"smiles": "COc1ccccc1CCNC(=O)c1ccc2c(c1)c(C)c(C)n2C", "survival": "95%"}, {"smiles": "O=C(c1ccc2c(c1)N(Cc1cccc(F)c1)C(=O)c1ccccc1S2)N1CCCC1", "survival": "88%"}, {"smiles": "COc1ccc(CCCc2n[nH]c(=S)o2)c(C)c1", "survival": "94%"}, {"smiles": "COc1ccc(OC)c(CCNC(=O)c2ccc3c(c2)c(C)c(C)n3Cc2ccccc2)c1", "survival": "79%"}, {"smiles": "CCOC(=O)c1c(C)sc(-c2c(-c3cc(C)ccc3C)[nH]c3c2c(=O)[nH]c(=O)n3C)c1O", "survival": "40% (active)"}, {"smiles": "Fc1ccccc1N1CCN(Cc2nnc(-c3ccc4c(c3)OCO4)o2)CC1", "survival": "85%"}, {"smiles": "COc1cccc(NC(=O)/C(C#N)=C\\c2cn(Cc3ccc(C)cc3)c3ccccc23)c1", "survival": "90%"}, {"smiles": "O=C(COc1ccccc1Cl)Nc1nc(-c2ccc(F)cc2)ns1", "survival": "55%"}, {"smiles": "CCOc1ccc(NC(=O)Cn2c(=O)n(Cc3nc(-c4ccccc4)no3)c(=O)c3cc4c(cc32)OCO4)cc1", "survival": "89%"}, {"smiles": "Cc1nn(-c2ccccc2)c2[nH]c(=O)c(CNCc3cccnc3)cc12", "survival": "102%"}, {"smiles": "Cc1ccc(N2CC(c3nc(-c4ccc(Cl)cc4)no3)CC2=O)cc1F", "note": "(stereo not drawn)", "survival": "98%"}, {"smiles": "CC(=O)N1CCc2cc(Br)cc(S(=O)(=O)CCC(=O)NCCc3ccc(Cl)cc3)c21", "survival": "44% (active)"}, {"smiles": "CCOc1ccc(CCNC(=O)C2Cc3ccccc3N2C(=O)CC)cc1OCC", "note": "(stereo not drawn)", "survival": "93%"}, {"smiles": "CC(=O)c1c(C)n(-c2cccc(Cl)c2)c2ccc(OC(=O)c3ccccc3)cc12", "survival": "77%"}, {"smiles": "CC1=C(C(=O)Nc2cccc(C(F)(F)F)c2)C2(CCN(C(C)C)CC2)OC1=O", "survival": "84%"}, {"smiles": "CCC(=O)Nc1nnc(C(C)(C)C)s1", "survival": "51% (active)"}, {"smiles": "COc1c(Cl)cc(Cl)cc1C(=O)Nc1cccc2cccnc12", "survival": "143%"}, {"smiles": "COc1ccc(Cl)cc1N(C)C(=O)c1ccc2c(=O)n3c(nc2c1)CCCCC3", "survival": "76%"}, {"smiles": "CCCN(CCC)CCNC(=O)C1CCN(c2nc3ccc(CC)cc3s2)CC1", "survival": "43% (active)"}, {"smiles": "CCOC(=O)c1cnc2ccc(C(=O)OC)cc2c1Nc1ccc(N2CCOCC2)cc1", "survival": "144%"}, {"smiles": "CCc1ccc(Nc2nc(N)nc(CSc3nc4ccccc4s3)n2)cc1", "survival": "21% (active)"}, {"smiles": "O=C(Cn1c(=O)ccc2cc(S(=O)(=O)N3CCCC3)ccc21)NCc1ccc(Cl)cc1", "survival": "102%"}, {"smiles": "O=C(NCc1ccco1)C1C2C3CCC(C3)C12", "note": "(stereo not drawn)", "survival": "77%"}, {"smiles": "Cc1nn2c(=O)cc(COC(=O)c3ccccc3NC(=O)c3cccs3)nc2s1", "survival": "74%"}, {"smiles": "Cc1cc(C)cc(NC(=O)C(C)N2Cc3ccccc3C2=O)c1", "note": "(stereo not drawn)", "survival": "91%"}, {"smiles": "COc1ccc(Cn2ccc3nc(C)c(C(=O)N4CCN(c5ccccc5F)CC4)cc3c2=O)cc1", "survival": "63%"}, {"smiles": "Cc1cn2c(=O)cc(COC(=O)c3ccc(NC(=O)c4ccccc4C)cc3)nc2s1", "survival": "101%"}, {"smiles": "Cc1cc2c(cc3c(SCc4cccc(F)c4)nnc(C)n32)o1", "survival": "68%"}, {"smiles": "CC(C)(C)NC(=O)COc1ccc(CNc2ccc3c(c2)OCCO3)cc1", "survival": "87%"}, {"smiles": "CCOc1ccc(NS(=O)(=O)c2ccc3[nH]cc(C(=O)N(C)C4CCCCC4)c(=O)c3c2)cc1", "survival": "76%"}, {"smiles": "COc1ccc(CNS(=O)(=O)c2cnc(N)nc2)cc1", "survival": "-2% (active)"}, {"smiles": "Oc1c(C(c2ccccc2)N2CCN(c3cccc(Cl)c3)CC2)sc2nc(-c3ccco3)nn12", "note": "(stereo not drawn)", "survival": "74%"}, {"smiles": "Cc1cc(NC(c2nnc(-c3ccccc3)o2)c2ccccc2F)ccc1Br", "note": "(stereo not drawn)", "survival": "40%"}, {"smiles": "CCN(CC)C(=O)Cn1c(=O)n(Cc2ccc(C(=O)NCCc3ccc(OC)c(OC)c3)cc2)c(=O)c2ccccc21", "survival": "104%"}, {"smiles": "CCCCS(=O)(=O)c1oc(-c2cccs2)nc1S(=O)(=O)c1ccccc1", "survival": "-5% (active)"}, {"smiles": "Cc1ccc(Cl)cc1NC(=O)CSCc1cnn(-c2ccccc2)c1-n1cccc1", "survival": "70%"}, {"smiles": "O=C(CSc1nc2ccccc2n1Cc1ccc(F)cc1)N1CCN(c2ccc(F)cc2)CC1", "survival": "92%"}, {"smiles": "CCc1ccc(OCC(=O)N(Cc2ccc(Cl)cc2)C2CCS(=O)(=O)C2)cc1", "note": "(stereo not drawn)", "survival": "57% (active)"}, {"smiles": "Cc1cccc(NC(=O)Cn2c(=O)oc3cc(S(=O)(=O)NC4CCCC4)ccc32)c1", "survival": "82%"}, {"smiles": "Cc1cccc(-c2nc(S(=O)(=O)c3ccccc3)c(N3CCN(c4ccccc4)CC3)o2)c1", "survival": "112%"}, {"smiles": "COCCNC(=O)c1ccc2c(=O)n(CCOC)c(SCC(=O)c3c[nH]c4ccccc34)nc2c1", "survival": "17% (active)"}, {"smiles": "COC(=O)C(C#N)C(c1cccnc1)c1c(C)[nH][nH]c1=O", "note": "(stereo not drawn)", "survival": "90%"}, {"smiles": "O=C(NCCc1ccccc1)c1ccc2c(c1)N(Cc1ccccc1)C(=O)c1ccccc1S2=O", "note": "(stereo not drawn)", "survival": "70%"}, {"smiles": "COc1ccc(S(=O)(=O)N(C)CC(=O)NCc2ccc3c(c2)OCO3)cc1", "survival": "89%"}, {"smiles": "COc1cccc(-n2cc(C(=O)Nc3ccccc3C(N)=O)c3ccccc3c2=O)c1", "survival": "67%"}, {"smiles": "COc1cc(C(=O)Nc2ccc3nn(-c4ccc(F)cc4)nc3c2)cc(OC)c1OC", "survival": "45% (active)"}, {"smiles": "CCOC(=O)c1c(C)oc2nc(C)nc(NCCc3ccc(OC)c(OC)c3)c12", "survival": "94%"}, {"smiles": "Cc1cc(C)cc(NC(=O)Cc2csc(COc3cccc(C)c3)n2)c1", "survival": "90%"}, {"smiles": "CCCCNC(=O)c1cc2c(=O)n3cccc(C)c3nc2s1", "survival": "150%"}, {"smiles": "O=C(c1ccc2c(c1)CCN2S(=O)(=O)c1ccc(Cl)cc1)N1CCN(c2ccccc2)CC1", "survival": "58%"}, {"smiles": "COC(=O)c1ccc(NC(=O)CSc2nnc3c4ccccc4n(C(C)C)c3n2)cc1", "survival": "52%"}, {"smiles": "COc1ccc(C)cc1NC(=O)c1cc2c(=O)n3cccc(C)c3nc2s1", "survival": "86%"}, {"smiles": "COc1ccc(NC(=O)CN(c2ccccc2OC)S(C)(=O)=O)c(OC)c1", "survival": "75%"}, {"smiles": "COc1cccc(NC(=O)Cn2cc(C(=O)c3ccc(F)cc3)c(=O)c3cc(OC)ccc32)c1", "survival": "92%"}, {"smiles": "Cc1nc2nc(NCc3ccc(Cl)cc3)[nH]n2c(=O)c1Cc1ccccc1", "survival": "40% (active)"}, {"smiles": "CCc1c(C)c2ccc(O)c(CN3CCN(c4cc(Cl)ccc4C)CC3)c2oc1=O", "survival": "54%"}, {"smiles": "O=C(NCc1ccccc1Br)C1CCCN(C(=O)N2CCOc3ccccc32)C1", "note": "(stereo not drawn)", "survival": "73%"}, {"smiles": "COc1ccc(C2C=C(c3ccccc3)Nc3nc(NC(=O)/C=C/c4ccc(F)cc4)nn32)cc1", "note": "(stereo not drawn)", "survival": "51%"}, {"smiles": "O=C(c1ccc2c(c1)CCN2S(=O)(=O)c1ccccc1)N1CCN(c2cccc(Cl)c2)CC1", "survival": "45%"}, {"smiles": "CCOC(=O)C1CCN(C(=O)c2ccc3c(c2)sc2nc(-c4ccccc4)cn23)CC1", "survival": "54% (active)"}, {"smiles": "CC1=C(C(=O)Nc2ccc(C)cc2C)C(c2ccc[nH]2)n2ncnc2N1", "note": "(stereo not drawn)", "survival": "89%"}, {"smiles": "COc1ccccc1CCNC(=O)C1CCN(c2nnc(C)c3c(C)n(-c4ccc(C)cc4)nc23)CC1", "survival": "85%"}, {"smiles": "O=C(NCc1ccccc1)C(c1ccco1)N(C(=O)c1csnn1)c1ccccc1", "note": "(stereo not drawn)", "survival": "81%"}, {"smiles": "COc1ccc(OC)c(CCNC(=O)c2csc3c2CCCCC3)c1", "survival": "44% (active)"}, {"smiles": "CC(C)(C)OC(=O)N1CCC(c2c(C(=O)N3CCOCC3)cnn2-c2ccccc2Cl)CC1", "survival": "78%"}, {"smiles": "O=C(Cn1cc(S(=O)(=O)Cc2ccccc2Cl)c2ccccc21)Nc1cccc(C(F)(F)F)c1", "survival": "75%"}, {"smiles": "CCN(CC)C(=O)Cn1c(=O)n(CCCCCC(=O)Nc2ccccc2)c(=O)c2sccc21", "survival": "82%"}, {"smiles": "COc1ccc(-n2c(SCC(=O)N3CCCc4ccccc43)nc3c([nH]c4ccccc43)c2=O)cc1", "survival": "101%"}, {"smiles": "Cc1ccccc1NC(=O)Cn1c(=O)n(Cc2ccc3c(c2)OCO3)c(=O)c2ccccc21", "survival": "97%"}, {"smiles": "O=C(Nc1ccc(S(=O)(=O)N(Cc2ccccc2)c2ccccc2)cc1)c1ccccc1F", "survival": "58%"}, {"smiles": "COc1ccc(N(CC(=O)NCCc2ccc(C)cc2)S(=O)(=O)c2c(C)nn(C)c2C)cc1", "survival": "71%"}, {"smiles": "COc1ccc2nc(NC(=O)c3ccc(S(=O)(=O)N4CCC(C)CC4)cc3)sc2c1", "survival": "91%"}, {"smiles": "COC(=O)c1ccc(Cn2nnc3c(=O)[nH]c(C4CCCN(S(=O)(=O)c5ccccc5Cl)C4)nc32)cc1", "note": "(stereo not drawn)", "survival": "68%"}, {"smiles": "Cn1c(=O)c2c(nc(N3CCOCC3)n2Cc2ccccc2)n(C)c1=O", "survival": "52%"}, {"smiles": "O=c1n(Cc2cccc(C(F)(F)F)c2)c2ccccc2c2nc(-c3ccccc3)nn12", "survival": "80%"}, {"smiles": "CN(c1ccccc1)S(=O)(=O)c1nnc(NC(=O)c2ccccc2)s1", "survival": "32% (active)"}, {"smiles": "Cc1ccc(Nc2c(-c3ccsc3)nc3c(C)cccn23)cc1", "survival": "20% (active)"}, {"smiles": "Cc1ccc(NC(=O)c2ccc(Cl)cc2Cl)c(C(=O)c2ccccc2)c1", "survival": "-1% (active)"}, {"smiles": "CCOC(=O)c1c(C)oc2ncnc(N3CCN(c4ccccc4)CC3)c12", "survival": "89%"}, {"smiles": "COC(=O)c1cc2sccc2n1Cc1nc(-c2ccc(Cl)cc2)oc1C", "survival": "90%"}, {"smiles": "COc1ccccc1N1CCN(C(=O)Cn2cnc3onc(-c4ccc(F)cc4)c3c2=O)CC1", "survival": "84%"}, {"smiles": "Fc1ccc(NCc2nc3ccccc3n2CCOc2ccccc2Cl)cc1", "survival": "91%"}, {"smiles": "CCOC(=O)c1cc(-c2ccc(F)cc2)n(CCC(=O)NCc2ccccc2OC)c1C", "survival": "52% (active)"}, {"smiles": "CCC(Cn1nnc2ccccc2c1=O)NC(=O)Nc1cc(C)cc(C)c1", "note": "(stereo not drawn)", "survival": "41% (active)"}, {"smiles": "O=C(Nc1cc(F)ccc1F)c1ccc(CN2CC(=O)N3CCCCC3C2=O)cc1", "note": "(stereo not drawn)", "survival": "92%"}, {"smiles": "O=C(c1cn(CCOc2ccc(Cl)cc2)c2ccccc12)C1CCCCC1", "survival": "14% (active)"}, {"smiles": "Cc1ccc(NC(=O)C(=O)NCc2ccco2)cc1", "survival": "58%"}, {"smiles": "CC(NC(=O)Nc1ccccc1C(F)(F)F)c1c(-n2cccc2)sc2c1CCCC2", "note": "(stereo not drawn)", "survival": "104%"}, {"smiles": "Nc1ccc2nc(SCCOc3ccccc3)sc2c1", "survival": "88%"}, {"smiles": "Cc1ccc(NC(=O)C2CCCN(S(=O)(=O)c3cccc4cccnc34)C2)cc1", "note": "(stereo not drawn)", "survival": "102%"}, {"smiles": "O=C(CSc1nc2cc(C(=O)NC3CCCC3)ccc2c(=O)n1CC1CCCO1)c1cccc(Cl)c1", "note": "(stereo not drawn)", "survival": "20% (active)"}, {"smiles": "CC(=O)c1ccc(NC(=O)c2nc(-c3ccccc3)n(-c3ccc(C)cc3)n2)cc1", "survival": "60%"}, {"smiles": "CC(C)c1ccccc1NC(=O)c1cccs1", "survival": "61%"}]}]}
